Inconclusive results are not listed. A call without a number means that no potency is given here. Activity calls are given as the source filed them. Calls come from the whole dose curve; as a rule, active = well fitted inhibition curve with a large enough effect; inconclusive = small, poorly fitted or top-dose-only effect; inactive = no such curve, though single readings can be large or run the other way.
Potency is the fitted concentration of half-maximal effect.

Sequence of Cytochrome P450 3A4 (Homo sapiens) (P08684 whole entry, looked up): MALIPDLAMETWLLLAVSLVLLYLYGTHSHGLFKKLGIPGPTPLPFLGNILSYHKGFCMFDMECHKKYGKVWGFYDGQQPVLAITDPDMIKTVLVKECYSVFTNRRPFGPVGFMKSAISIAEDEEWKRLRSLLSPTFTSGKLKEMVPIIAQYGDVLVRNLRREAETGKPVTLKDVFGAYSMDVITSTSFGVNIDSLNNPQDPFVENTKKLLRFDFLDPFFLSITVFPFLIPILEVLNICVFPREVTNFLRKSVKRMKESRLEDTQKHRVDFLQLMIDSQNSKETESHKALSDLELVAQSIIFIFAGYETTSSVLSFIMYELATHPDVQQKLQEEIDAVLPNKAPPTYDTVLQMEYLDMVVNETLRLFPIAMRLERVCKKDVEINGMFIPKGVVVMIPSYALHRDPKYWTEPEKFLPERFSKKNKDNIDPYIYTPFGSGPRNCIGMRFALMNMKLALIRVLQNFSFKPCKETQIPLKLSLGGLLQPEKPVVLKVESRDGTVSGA

For one test, the target named is Cytochrome P450 2C9 (Homo sapiens) (UniProt P11712). Kind of test: qHTS Assay for Inhibitors and Substrates of Cytochrome P450 2C9 (AID 883). Note: nearly all actives have a fitted effect of over 60% in size. The note with it: recombinant CYP2C9, luciferin-H luminescence, 60 min; series mostly up to 57.1 µM. The essentials: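 CYP2C9 deoxyluciferin hydroxylation, 37C, 60 min with NADPH regeneration; 10nM enzyme, 100uM Luciferin-H (KM). Glo detection reagent stopped reaction; luminescence normalized to sulphaphenazole (57uM) full inhibition.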
Sequence of Cytochrome P450 2C9 (Homo sapiens) (P11712 whole entry, looked up): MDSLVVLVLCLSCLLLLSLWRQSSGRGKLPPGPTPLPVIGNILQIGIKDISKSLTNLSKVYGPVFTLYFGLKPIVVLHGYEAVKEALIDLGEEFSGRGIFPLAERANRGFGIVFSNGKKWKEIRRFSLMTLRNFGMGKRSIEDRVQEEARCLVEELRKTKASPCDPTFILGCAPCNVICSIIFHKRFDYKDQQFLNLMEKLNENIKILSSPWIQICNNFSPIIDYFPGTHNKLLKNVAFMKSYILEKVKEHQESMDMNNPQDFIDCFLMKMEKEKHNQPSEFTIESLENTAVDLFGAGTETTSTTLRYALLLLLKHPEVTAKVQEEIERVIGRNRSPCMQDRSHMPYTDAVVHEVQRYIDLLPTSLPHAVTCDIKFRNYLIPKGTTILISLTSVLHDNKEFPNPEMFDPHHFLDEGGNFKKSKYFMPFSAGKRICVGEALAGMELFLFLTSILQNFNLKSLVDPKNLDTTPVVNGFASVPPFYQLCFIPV
For orientation: qHTS replaces the single test concentration by a dilution series.
Take `COc1c(C)c2c(c(O)c1C/C=C(\C)CCC(=O)O)C(=O)OC2`: the Potency entry is “inactive”. For the compound `Cc1ccnc(NS(=O)(=O)c2ccc(N)cc2)n1`, the Potency entry is “inactive”.

In the case of `CCOc1ccc(Cc2nccc3cc(OCC)c(OCC)cc23)cc1OCC`, the Potency is 3.98 µM (active).

In the case of `COc1ccc(CCN2CCC(Nc3nc4ccccc4n3Cc3ccc(F)cc3)CC2)cc1`, the Potency entry is “inactive”. Same read-out and setting: in the case of `CCCCOc1ccc(C(=O)CCN2CCCCC2)cc1` it was 2.51 µM (active).

Another test has as its target Cytochrome P450 3A4 (Homo sapiens) (UniProt P08684). Kind of test: qHTS Assay for Inhibitors and Substrates of Cytochrome P450 3A4 (AID 884). Note: nearly all actives have a fitted effect of over 50% in size. The note with it: recombinant CYP3A4, Luciferin-PPXE luminescence; series mostly up to 57.1 µM. The essentials:
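20 nM human CYP3A4 with 25 uM Luciferin-PPXE (at KM) in 200 mM KPO4, preincubated 10 min with compound; NADPH regeneration started a 60 min RT reaction. Luciferin detected by luminescence, normalized to 57 uM ketoconazole as full inhibition.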
As to `CC(C)(C(=O)c1cccnc1)c1cccnc1`, the Potency is 1.26 µM (active). As for `CCOC(=O)n1ccn(C)c1=S`, the Potency result was “inactive”. On the same count and under the same terms, in the case of `Cc1ccc(C(=O)C(C)CN2CCCCC2)cc1` (stereo not drawn) it was “inactive”; in that of `CCOc1ccc2nc3cc(N)ccc3c(N)c2c1`, “inactive”; in that of `Cc1cccc(C)c1NC(=O)CN1CCN(CCCC(c2ccc(F)cc2)c2ccc(F)cc2)CC1`, “inactive”.

As for `Nc1nc2ncc(CNc3ccc(C(=O)N[C@@H](CCC(=O)O)C(=O)O)cc3)nc2c(=O)[nH]1`, the Potency entry was “inactive”. Still for that read-out and setting: under `O=C(CCCN1CCC(O)(c2ccc(Br)cc2)CC1)c1ccc(F)cc1` stands “inactive”; under `CCN1CCN(c2cc3c(cc2F)c(=O)c(C(=O)O)cn3C2CC2)CC1`, “inactive”; under `CCCCOc1cc(C(=O)NCCN(CC)CC)c2ccccc2n1`, “inactive”. As for `OCc1ccccc1O`, the Potency result is “inactive”. On the same count and under the same terms, in the case of `CO/N=C1\CN(c2nc3c(cc2F)c(=O)c(C(=O)O)cn3C2CC2)CC1CN` (stereo not drawn) it was “inactive”.

Consider `Cc1ccnc(NS(=O)(=O)c2ccc(N)cc2)n1`, for which the Potency result is “inactive”. Same read-out and setting: under `CN1CCN(C(c2ccccc2)c2ccccc2)CC1` stands “inactive”; under `Oc1c(I)cc(I)c2cccnc12`, “inactive”. The same measure, in the same setting: in the case of `Oc1ccc(Cl)c2cccnc12` it was “inactive”; in that of `Cc1c(C(N)=O)cc([N+](=O)[O-])cc1[N+](=O)[O-]`, “inactive”. On the same count and under the same terms, in the case of `CCn1cc(C(=O)O)c(=O)c2cnc(N3CCCC3)nc21` it was “inactive”; in that of `CN1CCC(=C2c3ccccc3Sc3ccccc32)CC1`, “inactive”. For `Cc1c(N(C)CS(=O)(=O)O)c(=O)n(-c2ccccc2)n1C`, the Potency result was “inactive”. Same read-out and setting: under `CC(=O)N(O)CCCCCNC(=O)CCC(=O)N(O)CCCCCNC(=O)CCC(=O)N(O)CCCCCN` stands “inactive”. Same read-out and setting: in the case of `CCN(CCCc1ccccc1)CCCc1ccccc1` it was “inactive”. The same measure, in the same setting: under `CC(=O)Nc1c(I)cc(I)c(C(=O)O)c1I` stands “inactive”. Consider `COc1ccc(C2C(=O)c3ccccc3C2=O)cc1`, for which the Potency result is “inactive”. Same read-out and setting: in the case of `CCCCCCCCCCCCCCCCOP(=O)([O-])OCC[N+](C)(C)C` it was “inactive”; in that of `CC(C)(CO)[C@@H](O)C(=O)NCCCO`, “inactive”. On the same count and under the same terms, under `COc1cc(OC)cc(OC)c1` stands “inactive”. Same read-out and setting: under `CC(CCc1ccccc1)NCC(O)c1ccc(O)c(C(N)=O)c1` (stereo not drawn) stands “inactive”; under `CCN(CC)C(=O)N1CCN(C)CC1`, “inactive”.

These data come from PubChem BioAssay (NCATS).
